Assay results as given in PubChem BioAssay (EPA / NIEHS).
Values joined by “and” are separate entries in the source; they are usually repeats but may differ in a detail not shown here. Equal values may be shown once. Active and inactive are the calls of the source. Rule for the calls: active = hit-call score of the fitted dose curve at least 0.9, where 1 is the maximum; inactive = score below 0.9.

Read-out: Plasminogen activator inhibitor-1 (PAI1), SERPINE1 (gene 5054)
Test: BSK_KF3CT_PAI1: BioMAP Diversity Plus: KF3CT Assay for Plasminogen activator inhibitor-1 (PAI1) Biomarker Activity (AID 2284252)
Details: primary human keratinocytes with fibroblasts
How it was run: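 Human keratinocyte/foreskin fibroblast co-culture dosed for 24 h; PAI-1 measured by ELISA, fitted in positive direction against DMSO baseline. Parallel SRB total-protein staining (0.1% SRB, 560 nm) assesses overt cytotoxicity.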

| SMILES | AC50 | outcome |
| --- | --- | --- |
| CCCCCCC(CO)CCCC (centres undefined) | 32.7 µM (active) and 31 µM (active) |  |
| O=C(Nc1ccc2c(O)c(N=Nc3ccc(N=Nc4ccc(S(=O)(=O)O)cc4)cc3)c(S(=O)(=O)O)cc2c1)c1ccccc1 |  | inactive |
| O=CN1CCOCC1 |  | inactive |
| CCOC(=O)C(C#N)=C(c1ccccc1)c1ccccc1 |  | inactive |
| CC1(C)CCC[C@]2(C)[C@H]3CCO[C@]3(C)CC[C@@H]12 | 34.7 µM (active) and 34.6 µM (active) |  |
| C=CC(C)(O)CCC=C(C)C (centres undefined) |  | inactive |
| CC(CN=Cc1ccccc1O)N=Cc1ccccc1O (centres undefined) |  | inactive |

Read-out: Interleukin-8 (IL8), CXCL8 (gene 3576)
Test: BSK_KF3CT_IL8: BioMAP Diversity Plus: KF3CT Assay for Interleukin-8 (IL8) Biomarker Activity (AID 2284254)
Details: primary human keratinocytes with fibroblasts
How it was run: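 IL-8 read-out: ELISA, 24 h post-dose, human skin primary co-culture (keratinocytes + foreskin fibroblasts). DMSO = baseline; positive-direction fit.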

| SMILES | AC50 | outcome |
| --- | --- | --- |
| CCCCCCC(CO)CCCC (centres undefined) | 28.9 µM (active) and 32.5 µM (active) |  |
| O=C(Nc1ccc2c(O)c(N=Nc3ccc(N=Nc4ccc(S(=O)(=O)O)cc4)cc3)c(S(=O)(=O)O)cc2c1)c1ccccc1 |  | inactive |
| O=CN1CCOCC1 |  | inactive |
| CCOC(=O)C(C#N)=C(c1ccccc1)c1ccccc1 |  | inactive |
| CC1(C)CCC[C@]2(C)[C@H]3CCO[C@]3(C)CC[C@@H]12 | 36.8 µM (active) and 31.3 µM (active) |  |
| C=CC(C)(O)CCC=C(C)C (centres undefined) |  | inactive |
| CC(CN=Cc1ccccc1O)N=Cc1ccccc1O (centres undefined) |  | inactive |

Read-out: Plasminogen activator inhibitor-1 (PAI1), SERPINE1 (gene 5054)
Test: BSK_MyoF_PAI1: BioMAP Diversity Plus: MyoF Assay for Plasminogen activator inhibitor-1 (PAI1) Biomarker Activity (AID 2284256);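 for outcome: PAI-1 read 24 h after compound addition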
Details: primary human lung fibroblasts
How it was run: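 MyoF lung fibroblasts, human primary; compound 24 h; PAI-1 ELISA; positive-direction fit vs DMSO baseline; parallel SRB total-protein staining for cytotoxicity.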

| SMILES | AC50 | outcome |
| --- | --- | --- |
| CC(=O)Nc1ccc(C(=O)CCl)cc1 | 13.7 µM (active) |  |
| O=C1OC2(c3ccccc31)c1ccc(O)c(Br)c1Oc1c2ccc(O)c1Br | 9.25 µM (active) |  |
| C=C(C)[C@H]1CC=C(C)C(=O)C1 |  | inactive |
| O=C1OC[C@H](Cc2cccc(O)c2)[C@H]1Cc1cccc(O)c1 |  | inactive |
| CN(c1nccc(=O)[nH]1)C1CCN(c2nc3ccccc3n2Cc2ccc(F)cc2)CC1 |  | inactive |
| c1ccc(CCc2ccccc2)cc1 | 35.2 µM (active) |  |
| C=C(C)C(=O)OCCOCCOCCOCCOC(=O)C(=C)C |  | inactive |
| CCCCCC(C=O)=Cc1ccccc1 |  | inactive |
| CS(=O)(=O)c1ccc(C2=C(c3ccccc3)C(=O)OC2)cc1 | 0.0082 µM (active) |  |
| CN(C)C(=O)Nc1ccc(Oc2ccc(Cl)cc2)cc1 | 0.016 µM (active) |  |
| C=C(C)C(=O)OCCOCCOCCOC(=O)C(=C)C |  | inactive |
| C=C(C)C(=O)OCC(CC)(COC(=O)C(=C)C)COC(=O)C(=C)C | 13 µM (active) |  |
| CC=Cc1ccc(OCC)c(O)c1 |  | inactive |
| COc1ccc(OC)c(N=Nc2c(O)ccc3ccccc23)c1 |  | inactive |
| CCCCN(CCCC)C(=O)N(CCCC)CCCC | 10.7 µM (active) |  |

Read-out: Interleukin-8 (IL8), CXCL8 (gene 3576)
Test: BSK_MyoF_IL8: BioMAP Diversity Plus: MyoF Assay for Interleukin-8 (IL8) Biomarker Activity (AID 2284261)
Details: primary human lung fibroblasts
How it was run: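 Lung fibroblasts (human primary) → chemical exposure → 24 h → IL-8 measured by ELISA. Signal increase scored versus DMSO control.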

| SMILES | AC50 | outcome |
| --- | --- | --- |
| CC(=O)Nc1ccc(C(=O)CCl)cc1 | 29.6 µM (active) |  |
| O=C1OC2(c3ccccc31)c1ccc(O)c(Br)c1Oc1c2ccc(O)c1Br |  | inactive |
| C=C(C)[C@H]1CC=C(C)C(=O)C1 |  | inactive |
| O=C1OC[C@H](Cc2cccc(O)c2)[C@H]1Cc1cccc(O)c1 |  | inactive |
| CN(c1nccc(=O)[nH]1)C1CCN(c2nc3ccccc3n2Cc2ccc(F)cc2)CC1 |  | inactive |
| c1ccc(CCc2ccccc2)cc1 |  | inactive |
| C=C(C)C(=O)OCCOCCOCCOCCOC(=O)C(=C)C |  | inactive |
| CCCCCC(C=O)=Cc1ccccc1 |  | inactive |
| CS(=O)(=O)c1ccc(C2=C(c3ccccc3)C(=O)OC2)cc1 |  | inactive |
| CN(C)C(=O)Nc1ccc(Oc2ccc(Cl)cc2)cc1 |  | inactive |
| C=C(C)C(=O)OCCOCCOCCOC(=O)C(=C)C |  | inactive |
| C=C(C)C(=O)OCC(CC)(COC(=O)C(=C)C)COC(=O)C(=C)C |  | inactive |
| CC=Cc1ccc(OCC)c(O)c1 |  | inactive |
| COc1ccc(OC)c(N=Nc2c(O)ccc3ccccc23)c1 | 0.0788 µM (active) |  |
| CCCCN(CCCC)C(=O)N(CCCC)CCCC |  | inactive |

Read-out: Decorin, DCN (gene 1634)
Test: BSK_MyoF_Decorin: BioMAP Diversity Plus: MyoF Assay for Decorin Biomarker Activity (AID 2284265)
Details: primary human lung fibroblasts
How it was run: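 ELISA readout of decorin, 24 h post-dosing; primary human lung fibroblast (MyoF) culture; gain-of-signal fit vs DMSO baseline.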

| SMILES | outcome | AC50 |
| --- | --- | --- |
| CC(=O)Nc1ccc(C(=O)CCl)cc1 | inactive |  |
| O=C1OC2(c3ccccc31)c1ccc(O)c(Br)c1Oc1c2ccc(O)c1Br | inactive |  |
| C=C(C)[C@H]1CC=C(C)C(=O)C1 | inactive |  |
| O=C1OC[C@H](Cc2cccc(O)c2)[C@H]1Cc1cccc(O)c1 | inactive |  |
| CN(c1nccc(=O)[nH]1)C1CCN(c2nc3ccccc3n2Cc2ccc(F)cc2)CC1 | inactive |  |
| c1ccc(CCc2ccccc2)cc1 |  | 26.8 µM (active) |
| C=C(C)C(=O)OCCOCCOCCOCCOC(=O)C(=C)C | inactive |  |
| CCCCCC(C=O)=Cc1ccccc1 | inactive |  |
| CS(=O)(=O)c1ccc(C2=C(c3ccccc3)C(=O)OC2)cc1 | inactive |  |
| CN(C)C(=O)Nc1ccc(Oc2ccc(Cl)cc2)cc1 | inactive |  |
| C=C(C)C(=O)OCCOCCOCCOC(=O)C(=C)C | inactive |  |
| C=C(C)C(=O)OCC(CC)(COC(=O)C(=C)C)COC(=O)C(=C)C |  | 10.1 µM (active) |
| CC=Cc1ccc(OCC)c(O)c1 | inactive |  |
| COc1ccc(OC)c(N=Nc2c(O)ccc3ccccc23)c1 | inactive |  |
| CCCCN(CCCC)C(=O)N(CCCC)CCCC | inactive |  |

Read-out: not listed separately
Test: BSK_MyoF_SRB: Viability Assessment in the BioMAP Diversity Plus: MyoF Assay (AID 2284267);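 note: total protein by SRB absorbance in parallel cultures as cytotoxicity measure; cells assessed 24 h after compound addition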
Details: primary human lung fibroblasts
How it was run: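 Human lung fibroblasts, 24 h after chemical dosing; total protein measured by 0.1% sulforhodamine B staining after 10% TCA fixation, read at 560 nm, fitted relative to DMSO baseline.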

| SMILES | AC50 | outcome |
| --- | --- | --- |
| CC(=O)Nc1ccc(C(=O)CCl)cc1 | 29.3 µM (active) |  |
| O=C1OC2(c3ccccc31)c1ccc(O)c(Br)c1Oc1c2ccc(O)c1Br |  | inactive |
| C=C(C)[C@H]1CC=C(C)C(=O)C1 |  | inactive |
| O=C1OC[C@H](Cc2cccc(O)c2)[C@H]1Cc1cccc(O)c1 |  | inactive |
| CN(c1nccc(=O)[nH]1)C1CCN(c2nc3ccccc3n2Cc2ccc(F)cc2)CC1 |  | inactive |
| c1ccc(CCc2ccccc2)cc1 | 37.2 µM (active) |  |
| C=C(C)C(=O)OCCOCCOCCOCCOC(=O)C(=C)C |  | inactive |
| CCCCCC(C=O)=Cc1ccccc1 |  | inactive |
| CS(=O)(=O)c1ccc(C2=C(c3ccccc3)C(=O)OC2)cc1 |  | inactive |
| CN(C)C(=O)Nc1ccc(Oc2ccc(Cl)cc2)cc1 |  | inactive |
| C=C(C)C(=O)OCCOCCOCCOC(=O)C(=C)C |  | inactive |
| C=C(C)C(=O)OCC(CC)(COC(=O)C(=C)C)COC(=O)C(=C)C | 15.5 µM (active) |  |
| CC=Cc1ccc(OCC)c(O)c1 |  | inactive |
| COc1ccc(OC)c(N=Nc2c(O)ccc3ccccc23)c1 | 6.83 µM (active) |  |
| CCCCN(CCCC)C(=O)N(CCCC)CCCC | 11 µM (active) |  |
